Records with an inconclusive call do not appear. Activity calls are given as the source filed them. Unless noted, the call rests on the fitted dose curve; in most records, active means well fitted curve in the direction sought with a large enough effect in the repeat runs; inconclusive means weak or mixed curves; inactive means no such curve, though single readings can be large; an effect the other way counts as inactive or inconclusive.
Key:
[1] = biological target: Luciferin 4-monooxygenase (Photinus pyralis) (UniProt P08659); assay: qHTS assay to identify small molecule inhibitors of firefly luciferase (AID 1224835); further: nearly all actives have a fitted effect of over 25% in size; further: potency means the concentration at half of the fitted maximal effect; on activity change, negative = inhibition: series mostly up to about 120 µM
Sequence of Luciferin 4-monooxygenase (Photinus pyralis) (P08659 whole entry, looked up): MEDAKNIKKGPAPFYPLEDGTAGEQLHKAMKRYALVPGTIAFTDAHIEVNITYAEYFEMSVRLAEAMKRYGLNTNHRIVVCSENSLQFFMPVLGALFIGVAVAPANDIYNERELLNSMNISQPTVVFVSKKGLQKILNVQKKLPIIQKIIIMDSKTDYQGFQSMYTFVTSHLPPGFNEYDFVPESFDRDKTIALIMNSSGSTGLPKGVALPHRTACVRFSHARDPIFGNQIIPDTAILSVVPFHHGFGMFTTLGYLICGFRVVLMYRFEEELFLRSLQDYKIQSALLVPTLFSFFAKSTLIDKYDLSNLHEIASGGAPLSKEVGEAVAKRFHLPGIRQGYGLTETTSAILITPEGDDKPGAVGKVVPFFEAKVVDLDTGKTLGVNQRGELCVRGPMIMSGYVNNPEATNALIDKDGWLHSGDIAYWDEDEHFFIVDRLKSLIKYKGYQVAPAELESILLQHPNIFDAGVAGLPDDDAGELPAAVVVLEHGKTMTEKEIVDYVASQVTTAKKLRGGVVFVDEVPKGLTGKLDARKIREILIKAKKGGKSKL
Method in brief: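 Inhibition of purified Photinus luciferase is measured by luminescence. Substrate levels (D-luciferin, ATP) sit at their KM values. Each compound is tested in a concentration series.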

[2] = qHTS assay to identify small molecule agonists of the constitutive androstane receptor (CAR) signaling pathway - cell viability counter screen (AID 1224836); further: series mostly up to about 92 µM; nearly all actives have a fitted effect of over 45% in size
Method in brief: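 Using CellTiter-Fluor, viability of HepG2 cells harbouring hCAR and CYP2B6-2.2kb was measured following 23 h incubation with a 15-concentration compound series plus PK11195 (0.75 uM final).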

[3] = biological target: Nuclear receptor subfamily 1 group I member 3 (Homo sapiens) (UniProt Q14994); assay: qHTS assay to identify small molecule antagonists of the constitutive androstane receptor (CAR) signaling pathway (AID 1224838);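 further: HepG2 cells stably expressing hCAR with CYP2B6 luciferase reporter stimulated by CITCO; nearly all actives have a fitted effect of over 40% in size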
Sequence of Nuclear receptor subfamily 1 group I member 3 (Homo sapiens) (Q14994 whole entry, looked up): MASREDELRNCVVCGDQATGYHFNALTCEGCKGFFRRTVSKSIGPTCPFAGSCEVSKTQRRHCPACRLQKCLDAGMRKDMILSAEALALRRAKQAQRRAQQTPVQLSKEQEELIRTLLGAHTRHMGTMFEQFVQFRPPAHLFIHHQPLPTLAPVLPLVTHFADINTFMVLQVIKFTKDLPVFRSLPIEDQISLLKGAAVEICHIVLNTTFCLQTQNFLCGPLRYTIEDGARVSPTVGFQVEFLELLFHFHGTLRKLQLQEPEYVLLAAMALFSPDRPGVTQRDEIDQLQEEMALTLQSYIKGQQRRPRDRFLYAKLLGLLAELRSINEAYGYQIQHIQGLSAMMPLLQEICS
Method in brief: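 Quantitative HTS in double-stable HepG2-CYP2B6-hCAR cells. After 4 h plating, cells get compound (15 concentrations) and CITCO at 50 nM final, incubate 24 h at 37 C, then ONE-Glo luminescence is read.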

[4] = biological target: Nuclear receptor subfamily 1 group I member 3 (Homo sapiens) (UniProt Q14994); assay: qHTS assay to identify small molecule agonists of the constitutive androstane receptor (CAR) signaling pathway (AID 1224839);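 further: HepG2 cells stably carrying human CAR and a CYP2B6 luciferase reporter; series mostly up to about 92 µM; nearly all actives have a fitted effect of over 15% in size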
Method in brief: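 Double-stable HepG2 cells (hCAR, CYP2B6-2.2kb) seeded 4 h before compound addition. Exposure 24 h with 0.75 uM PK11195 final. Luciferase detected by ONE-Glo.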

[5] = qHTS assay to identify small molecule antagonists of the estrogen related receptor signaling pathway with the pleiotropic PPARgamma coactivator (PGC) from Tox21 10K library - cell viability counter screen (AID 1224840; active means well fitted cell-killing curve with a large enough effect in the repeat runs, not every such curve was filed as active; further: nearly all actives have a fitted effect of over 40% in size)
Method in brief: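 Compounds in DMSO, alongside positive and negative controls, were pinned onto PGC/ERR cells (2,000 per well). Exposure lasted 17.5 hours at 37 C, followed by a 30-minute CellTiter-Fluor incubation and fluorescence reading.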

[6] = biological target: Thyrotropin receptor (Homo sapiens) (UniProt P16473); assay: qHTS assay to identify small molecule agonists of the thyroid stimulating hormone receptor (TSHR) signaling pathway (AID 1224843; calls by dose curve; further: nearly all actives have a fitted effect of over 45% in size)
Sequence of Thyrotropin receptor (Homo sapiens) (P16473 whole entry, looked up): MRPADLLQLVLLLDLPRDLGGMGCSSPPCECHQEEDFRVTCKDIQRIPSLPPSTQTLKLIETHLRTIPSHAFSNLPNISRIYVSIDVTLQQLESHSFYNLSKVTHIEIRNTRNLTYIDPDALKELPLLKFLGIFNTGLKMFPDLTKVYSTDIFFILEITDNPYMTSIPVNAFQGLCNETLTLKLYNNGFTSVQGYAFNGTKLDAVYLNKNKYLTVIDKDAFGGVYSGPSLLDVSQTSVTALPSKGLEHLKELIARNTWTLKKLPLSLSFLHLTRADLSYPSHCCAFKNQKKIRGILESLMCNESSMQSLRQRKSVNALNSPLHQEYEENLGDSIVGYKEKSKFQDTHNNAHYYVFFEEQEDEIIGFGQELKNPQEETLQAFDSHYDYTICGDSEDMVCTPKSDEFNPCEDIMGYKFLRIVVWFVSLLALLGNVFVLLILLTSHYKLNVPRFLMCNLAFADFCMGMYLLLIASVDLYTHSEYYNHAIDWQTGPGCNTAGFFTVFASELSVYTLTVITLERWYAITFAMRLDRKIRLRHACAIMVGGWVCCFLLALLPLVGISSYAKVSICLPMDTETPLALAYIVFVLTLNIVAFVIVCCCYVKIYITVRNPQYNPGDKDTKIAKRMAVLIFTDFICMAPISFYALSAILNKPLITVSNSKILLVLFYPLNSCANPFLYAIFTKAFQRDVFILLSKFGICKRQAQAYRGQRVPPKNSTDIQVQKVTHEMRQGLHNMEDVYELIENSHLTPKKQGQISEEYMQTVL
Method in brief: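 HEK293 cells stably bearing the thyrotropin receptor were plated at 800 cells/well and challenged with compound (30 min, RT). Accumulated cAMP was quantified via cAMP-d2 competing for cryptate-tagged antibody.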

[7] = qHTS assay to identify small molecule agonists of the hypoxia (HIF-1) signaling pathway - cell viability counter screen (AID 1224844; calls by dose curve; further: nearly all actives have a fitted effect of over 50% in size; further: potency means the concentration at half of the fitted maximal effect)
Method in brief: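 Luminescent ATP content (CellTiter-Glo, 30 min, room temperature) served as the viability measure in HRE-bla ME-180 cells exposed to compounds for 17 hrs in low-serum medium (0.5% dialyzed FBS).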

[8] = qHTS assay to identify small molecule agonists of the estrogen related receptor signaling pathway with the pleiotropic PPARgamma coactivator (PGC) from Tox21 10K library (AID 1224842); further: nearly all actives have a fitted effect of over 15% in size; further: potency means the concentration at half of the fitted maximal effect
Method in brief: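 Luminescence from One-Glo (30 min, room temperature) measured after PGC/ERR cells had 18 h at 37 C with pinned compound (23 nL in DMSO). Cells had been seeded at 2,000 per well and pre-incubated 6 h.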

[9] = qHTS assay to identify small molecule antagonists of the constitutive androstane receptor (CAR) signaling pathway - cell viability counter screen (AID 1224837); further: series mostly up to about 92 µM; nearly all actives have a fitted effect of over 45% in size
Method in brief: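 Fluorescence from CellTiter-Fluor served as the viability signal. Human hepatoma HepG2 cells stably bearing hCAR and CYP2B6-2.2kb received compound plus CITCO (50 nM final) for 23 hr.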

[10] = qHTS assay to identify small molecule antagonists of the estrogen related receptor signaling pathway with the pleiotropic PPARgamma coactivator (PGC) from Tox21 10K library (AID 1224841; call rule not given here; further: series mostly up to about 92 µM; actives are mostly falling curves and most rising ones were filed inactive; nearly all actives have a fitted effect of over 50% in size)
Method in brief: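 Compound exposure ran 18 hours at 37 C in PGC/ERR cells (2,000/well) that had first rested 6 hours in a 37 C/5% CO2 incubator. Luciferase activity was then detected with One-Glo after a 30-minute room-temperature step.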
On the % scale 0 is the no-effect control and ±100 the full control effect.

CN1C(C)(C)CC(O)CC1(C)C
inactive: Potency [1] | outcome [2] | Potency [3] | Potency [4] | outcome [5] | Potency [6] | Potency [7]

Cc1ccc(C(=O)c2ccccc2)cc1
inactive: outcome [2] | Potency [3] | outcome [5] | Potency [7]
active: Potency [1] 31.7 µM

CC(=O)N1C[C@H](O)C[C@H]1C(=O)O
inactive: Potency [1] | outcome [2] | Potency [3] | Potency [4] | outcome [5] | Potency [6] | Potency [7]

C=CCCCCCCCCC(=O)OCC
inactive: Potency [1] | outcome [2] | Potency [3] | Potency [4] | outcome [5] | Potency [8] | Potency [6]

C=COC(=O)C(C)(CC)CCC(C)C (configuration not stated)
inactive: Potency [1] | outcome [2] | Potency [3] | Potency [4] | outcome [5] | Potency [7]

C[N+]1(C)[C@@H]2CC(OC(=O)[C@H](CO)c3ccccc3)C[C@H]1[C@@H]1O[C@@H]12 (some centres not stated)
inactive: Potency [1] | outcome [2] | outcome [9] | Potency [6] | Potency [7]

CCCc1ncc(C[n+]2ccccc2C)c(N)n1
inactive: Potency [1] | outcome [2] | outcome [9] | outcome [5] | Potency [7]

CCCC(=O)O[C@]1(C(=O)CC)CC[C@H]2[C@@H]3CCC4=CC(=O)CC[C@]4(C)[C@H]3[C@@H](O)C[C@@]21C
inactive: Potency [1] | outcome [2] | outcome [9] | outcome [5]
active: Potency [7] 19 µM

O=C(O)CNC(=O)c1ccc(CO)o1
inactive: Potency [1] | outcome [2] | outcome [9] | outcome [5] | Potency [7]

CC(C)(C#N)Nc1nc(Cl)nc(NC2CC2)n1
inactive: Potency [1] | outcome [2] | Potency [3] | Potency [4] | outcome [5] | Potency [6] | Potency [7]

C[C@H]1C[C@H]2[C@@H]3CCC4=CC(=O)C=C[C@]4(C)[C@H]3C(=O)C[C@]2(C)[C@@]1(O)C(=O)CO
inactive: Potency [1] | outcome [2] | Potency [3] | Potency [4] | Potency [8] | Potency [6] | Potency [7]

CC(=O)OCC(=O)[C@@]1(O)[C@H](C)C[C@H]2[C@@H]3CCC4=CC(=O)C=C[C@]4(C)[C@@]3(F)[C@@H](O)C[C@@]21C
inactive: Potency [1] | outcome [2] | outcome [5] | Potency [10] | Potency [8] | Potency [6] | Potency [7]

CCOc1ccccc1OCC
inactive: Potency [1] | outcome [2] | outcome [9] | Potency [8] | Potency [6] | Potency [7]

CC[N+](CC)(CC(=O)Nc1c(C)cccc1C)Cc1ccccc1 (tested in a mixture with another compound)
inactive: Potency [1] | outcome [2] | outcome [9] | outcome [5] | Potency [7]

CC12CCC(C(=O)C1=O)C2(C)C (configuration not stated)
inactive: Potency [1] | outcome [2] | outcome [9] | outcome [5] | Potency [7]

COc1c(N2CCNC(C)C2)c(F)cc2c(=O)c(C(=O)O)cn(C3CC3)c12 (configuration not stated)
inactive: Potency [1] | outcome [2] | Potency [3] | Potency [4]

CC(C)C1CCC(O)CC1 (configuration not stated)
inactive: Potency [1] | outcome [2] | Potency [3] | Potency [4] | outcome [5] | Potency [6]

CCCn1cc[n+](C)c1C
inactive: Potency [1] | outcome [2] | outcome [9] | outcome [5] | Potency [7]

CC(CO)(CO)[N+](=O)[O-]
inactive: Potency [1] | outcome [2] | outcome [9] | outcome [5] | Potency [6] | Potency [7]

CC(=O)NC(=O)c1ccccc1O
inactive: Potency [1] | outcome [2] | outcome [9] | outcome [5] | Potency [6] | Potency [7]

CCOC(=O)c1ccccc1
inactive: Potency [1] | outcome [2] | outcome [5] | Potency [8] | Potency [7]

CC(C)CCCO
inactive: Potency [1] | outcome [2] | outcome [9] | outcome [5] | Potency [6] | Potency [7]

C[N+]12CCC(CC1)C(OC(=O)C(O)(c1ccccc1)c1ccccc1)C2 (configuration not stated)
inactive: Potency [1] | outcome [2] | Potency [3] | Potency [4] | outcome [5] | Potency [8] | Potency [6]

Cc1ccc(-c2ncc(Cl)cc2-c2ccc(S(C)(=O)=O)cc2)cn1
inactive: Potency [1] | outcome [2] | outcome [9] | outcome [5] | Potency [6] | Potency [7]

CCOc1c(N2CCOCC2)cnn(C)c1=O
inactive: Potency [1] | outcome [2] | outcome [5] | Potency [6]

CCCC(C)C(=O)OCC (configuration not stated)
inactive: Potency [1] | outcome [2] | Potency [3] | Potency [4] | outcome [5] | Potency [8] | Potency [6]

O=C(O)c1cc(C(=O)O)cc(C(=O)O)c1
inactive: Potency [1] | outcome [2] | Potency [3] | Potency [4] | outcome [5] | Potency [6] | Potency [7]

NC(CCC(=O)O)C(=O)O (configuration not stated)
inactive: Potency [1] | outcome [2] | Potency [3] | Potency [4] | outcome [5] | Potency [6] | Potency [7]

O=C1CCCCCCCCCCCCCCO1
inactive: Potency [1] | outcome [2] | outcome [9] | outcome [5] | Potency [7]

O=[N+]([O-])c1ccc(/C=N\O)o1
inactive: Potency [1] | outcome [2] | Potency [3] | outcome [5] | Potency [7]

Cc1cccc(C)c1NC(=O)CC12CCCN1CCC2
inactive: Potency [1] | outcome [2] | Potency [3] | Potency [4] | outcome [5] | Potency [8] | Potency [6] | Potency [7]

CCCCCCCC1CCCC1=O (configuration not stated)
inactive: Potency [1] | outcome [2] | outcome [9] | outcome [5] | Potency [6] | Potency [7]

CC(C)(C)C(=O)c1ccccc1
inactive: Potency [1] | outcome [9] | Potency [3] | Potency [4] | Potency [6]

COc1ccccc1OCC1CNC(=O)O1 (configuration not stated)
inactive: Potency [1] | outcome [9] | Potency [3] | Potency [4] | outcome [5] | Potency [8] | Potency [6] | Potency [7]

Cc1ncc([C@@H](CCCCCCc2ccc3c(n2)NCCC3)CC(=O)O)cn1
inactive: Potency [1] | outcome [2] | outcome [5] | Potency [7]

CC(C)(C)c1ccc(-c2ccc(C(C)(C)C)cc2)cc1
inactive: Potency [1] | outcome [9] | Potency [3] | Potency [4] | outcome [5] | Potency [8] | Potency [6] | Potency [7]

CC(=O)N[C@H]1[C@H]([C@H](O)[C@H](O)CO)OC(C(=O)O)=C[C@@H]1N=C(N)N
inactive: Potency [1] | outcome [9] | outcome [5] | Potency [6] | Potency [7]

[O-][n+]1cccc(CO)c1
inactive: Potency [1] | outcome [9] | Potency [3] | Potency [4] | outcome [5] | Potency [6] | Potency [7]

NCCCC(N)(C(=O)O)C(F)F (configuration not stated)
inactive: Potency [1] | outcome [2] | outcome [5] | Potency [6] | Potency [7]

O=C(CO)[C@@H](O)[C@H](O)[C@H](O)CO
active: Potency [8] 0.0017 µM
inactive: Potency [1] | outcome [9] | Potency [3] | Potency [4] | outcome [5] | Potency [6]

c1ccc(Cc2ccccc2)cc1
inactive: Potency [1] | outcome [9] | outcome [5] | Potency [7]

NC(=O)N[C@@H](CCC(=O)O)C(=O)O
inactive: Potency [1] | outcome [9] | Potency [3] | Potency [4] | Potency [6] | Potency [7]

CC(C)[C@H]1CC[C@@H](C)CC1=O
inactive: Potency [1] | outcome [9] | outcome [5] | Potency [6] | Potency [7]

CCCOC(=O)CC
inactive: Potency [1] | outcome [9] | Potency [3] | Potency [4] | Potency [6] | Potency [7]

COC(=O)C1=C(C)NC(C)=C(C(=O)OC(C)C)C1c1cccc2nonc12 (configuration not stated)
inactive: Potency [1] | outcome [9] | Potency [3] | Potency [10] | Potency [8] | Potency [6] | Potency [7]

CC(C)NNC(=O)c1ccncc1
inactive: Potency [1] | outcome [2] | outcome [5] | Potency [6]

CCCC[N+](C)(CCCC)CCCC
inactive: Potency [1] | outcome [9] | Potency [3] | Potency [4] | Potency [6] | Potency [7]

CCOC(=O)C1=NOC(c2ccccc2)(c2ccccc2)C1
inactive: outcome [9] | outcome [5] | Potency [7]
active: Potency [1] 71 µM

COc1cc(C(=O)OC(COCCC(C)C)CN2CCOCC2)cc(OC)c1OC (configuration not stated)
inactive: Potency [1] | outcome [9] | Potency [3] | Potency [4] | Potency [6] | Potency [7]

C=CC(C)(CCC=C(C)C)OC(=O)CC (configuration not stated)
inactive: Potency [1] | outcome [9] | Potency [3] | Potency [4] | outcome [5] | Potency [6] | Potency [7]

CCC1C(=O)OCC1Cc1cncn1C (configuration not stated)
inactive: Potency [1] | outcome [2] | Potency [6] | Potency [7]

CCN[C@@H]1C[C@H](N)[C@@H](OC2OC(CN)=CCC2N)[C@H](O)[C@H]1O[C@H]1OC[C@](C)(O)[C@H](NC)[C@H]1O (some centres not stated)
inactive: activity change, negative = inhibition [1] -1.17% [at 0.435 µM] | viability change, negative = cytotoxic [2] 2.22% [at 0.349 µM] | activity change, negative = cytotoxicity [7] 3.33% [at 0.29 µM]

Cc1nc2ccc(CN(C)c3ccc(C(=O)N[C@@H](CCC(=O)O)C(=O)O)s3)cc2c(=O)[nH]1
inactive: Potency [1] | outcome [9] | Potency [3] | Potency [4] | Potency [6]

C[N+]1(CC2COC(c3ccccc3)(c3ccccc3)O2)CCCCC1 (configuration not stated)
inactive: activity change, negative = inhibition [1] -3.43% [at 23.6 µM] | activity change, negative = cytotoxicity [9] 4.57% [at 19 µM] | activity, negative = inhibition [3] -9.35% [at 19 µM] | activation [4] -2.79% [at 19 µM] | viability change, negative = cytotoxic [5] -2.82% [at 19 µM] | activation [8] 0.389% [at 19 µM] | activity change, negative = cytotoxicity [7] 0.991% [at 15.8 µM]

From PubChem BioAssay (Tox21)
